High-throughput results deposited in PubChem by National Center for Advancing Translational Sciences (NCATS).
LASV entry inh = Lassa virus entry inhibition | Lassa virus pseudotyped entry inhibition, cell-based qHTS | Potency, µM (series often up to 49.2 µM), hits mostly inhibitors | hit rate 4.1% among 18,000
Marburg entry = Marburg virus entry inhibition. hit rate 6.5% among 18,000. Potency, µM (doses to about 49.2 µM), most hits filed as inhibitors. Marburg virus pseudotype entry/binding inhibition, cell-based
Large screens that a line does not name were inactive; ! = repeats disagree. Compounds with a hit are over-represented: about 8.6% of the library has one in this group of screens. Calls follow the shape of the full dose curve; tested in HEK293 cells.

COc1cc2c(cc1OC)[C@@H]1O[C@](c3ccsc3)(C2)Oc2cc(C)n(Cc3ccccc3)c(=O)c21	Marburg entry inconclusive
O[C@@H]1CN(Cc2cccs2)[C@@H](c2ccccc2)C[C@@H]1n1cc(-c2ccc(F)cc2)nn1	Marburg entry inconclusive
O=C(O)[C@@H](O)[C@H](O)[C@H](O)[C@@H](O)C(=O)O	none
COc1ccc(-c2ccccc2[C@H]2[C@@H]3C=CC[C@@H](C)[C@@H]3C(=O)N2Cc2ccccc2)cc1	LASV entry inh inconclusive, Marburg entry 14µM
COc1cc(OC)c2ccc(=O)oc2c1C(CCN1CCOCC1)c1ccc(N(C)C)cc1 (centres undefined)	none
CCCCC(C)/C=C(C)/C=C(\C)C(=O)NC1=CC(O)(/C=C/C=C/C=C/C(=O)NC2=C(O)CCC2=O)C2OC2C1=O (centres undefined)	LASV entry inh 7.1µM, Marburg entry 3.2µM
NCCc1ccccn1	none
CCOC(=O)CCN1C(=O)[C@@H]2[C@H]3[C@H](O)[C@H](O)CC(=NO[C@@H]4O[C@H](COC(C)=O)[C@@H](OC(C)=O)[C@H](OC(C)=O)[C@@H]4OC(C)=O)[C@H]3CC[C@H]2C1=O	none
COc1cccc(CN2c3ccc(Br)cc3C(O)CS2(=O)=O)c1 (centres undefined)	none
CC12C=C(C=Cc3ccc(Br)cc3)C(C)(C1)C(c1ccc(Br)cc1)CC2=O (centres undefined)	none (no result: LASV entry inh)
C#CCN1CC(=O)N(COC(=O)C2C(C=C(C)C)C2(C)C)C1=O (centres undefined)	none
CCOC(=O)[C@@]1([C@@H](NC(=O)OC)c2cccc(F)c2)CCCC1=O	none
CO[C@H]1[C@@H](O)C[C@H](O[C@H]2[C@@H](O)C[C@H](O[C@H]3[C@@H](O)C[C@H](O[C@H]4CC[C@@]5(C)[C@H](CC[C@@H]6[C@@H]5C[C@@H](O)[C@]5(C)[C@@H](C7=CC(=O)OC7)CC[C@]65O)C4)O[C@@H]3C)O[C@@H]2C)O[C@@H]1C	LASV entry inh inconclusive, Marburg entry 7.1µM
COC(=O)[C@@]1(C=C2c3ccc(F)cc3[C@@H](OC)[C@@H]2C)[C@@H]2OCCC[C@@H]21	none
C#CCCOC(=O)N1C2=NC3=C(C(=O)N(Cc4ccc5c(c4)OCO5)C3=O)C3N(C)c4ccccc4[C@]23C[C@H]1CO (some centres undefined)	none (no result: LASV entry inh)
CN(Cc1cnc2nc(N)nc(N)c2n1)c1ccc(C(=O)N[C@@H](CCC(=O)O)C(=O)O)cc1	none
CC[C@@H](C)[C@H](NS(=O)(=O)c1cccc2ccccc12)C(=O)N[C@H](C=O)Cc1c[nH]c2ccccc12	LASV entry inh inconclusive, Marburg entry 3.5µM
COC(=O)[C@H](C)N1CC=CCOc2c(Cl)cc(Cl)cc2[S+]1(=O)[O-]	none
COc1cccc([C@@H]2Oc3ccc(OC)cc3C[C@@H]2OC(=O)N[C@H]2CCCc3ccccc32)c1	none
Nc1nccc(-c2c(-c3ccc(F)cc3)ncn2C2CCNCC2)n1	Marburg entry inconclusive
CC(C)Nc1oc(-c2ccccc2)nc1C=Cc1ccccc1	none
Cc1nnc(-c2ccc(C)c(-c3ccc(C(=O)NCc4ccc(Cl)cc4)cc3)c2)o1	Marburg entry 2.8µM (no result: LASV entry inh)
CCC1(C2CCN(Cc3cccc4ccccc34)CC2)NC(=O)N(Cc2ccc3c(c2)OCO3)C1=O (centres undefined)	Marburg entry inconclusive
C[C@@H](COc1ccccc1)N(CCCl)Cc1ccccc1	none
CCN1C(=NCC(C)C)N[C@@H](CCc2ccccc2)[C@H](C(=O)OC)[C@H]1C	Marburg entry inconclusive
CC12C=CC(=O)C=C1CCC1C2=CCC2(C)C1CC[C@@H]2C(=O)CN1CCN(c2cc(N3CCCC3)nc(N3CCCC3)n2)CC1 (some centres undefined)	Marburg entry 18µM!
C[C@@H]1CC[C@H]2C(=O)N(Cc3ccccc3)C[C@H](O)CN2[C@H]1c1ccc(Br)cc1	none
N#Cc1ccc2c(c1)C[C@]1(CCCCN3C(=O)c4ccccc4C3=O)Oc3c(c(=O)oc4ccccc34)[C@H]2O1	Marburg entry inconclusive
Nc1nc2c(ncn2[C@@H]2O[C@H](COP(=O)(O)OP(=O)(O)O)[C@@H](O)[C@H]2O)c(=O)[nH]1	none
CCCCCC(=O)N1C[C@@H](n2cc(COC(=O)c3ccccc3)nn2)[C@H](O)C[C@H]1c1ccccc1	none
Fc1ccc(-c2ncn(C3CCNCC3)c2-c2ccnc(Oc3ccc(Oc4ccccc4)cc3)n2)cc1	LASV entry inh inconclusive, Marburg entry 8.9µM
c1ccc(COC[C@H]2CO2)cc1	none
CNc1ccc2oc(C[C@@H]3OC4(CC[C@@H]3C)O[C@H]([C@@H](C)C(=O)c3ccc[nH]3)[C@H](C)C[C@H]4C)nc2c1C(=O)O (some centres undefined)	LASV entry inh 2.8µM, Marburg entry 2.8µM
O=S1(=O)CC(N2CC=CC2)CN1CCc1ccccc1 (centres undefined)	none
COc1ccc(C(CCN2CCOCC2)c2c(OC)cc(OC)c3c(-c4ccccc4)cc(=O)oc23)cc1 (centres undefined)	LASV entry inh inconclusive, Marburg entry 22.4µM
CNCC[C@@H](Oc1ccccc1C)c1ccccc1	Marburg entry 28.2µM!
C=C(C)CCCN1C=C(C(C)=O)C(c2ccccc2)NC1=O (centres undefined)	none
COC(=O)[C@H](CC(C)C)N(Cc1ccc(Br)cc1)S(=O)(=O)CCl	none
COc1ccc(NC(=O)c2ccc(-c3ccc(-c4noc(C)n4)cc3C)cc2)cc1OCCN(C)C	LASV entry inh 22.4µM, Marburg entry 3.55µM
O=C(CCCN1CCN(c2ccccn2)CC1)c1ccc(F)cc1	none
COC(=O)CC1OC1[C@H](C)[C@@H](OC)C(C)C (some centres undefined)	none (no result: LASV entry inh)
COC(=O)c1csc(C(=O)c2c[nH]c3ccccc23)n1	none
Fc1ccc(-c2ncn(C3CCNCC3)c2-c2ccnc(Oc3ccc(F)c(F)c3)n2)cc1	LASV entry inh inconclusive, Marburg entry 3.5µM
COc1cc2c(cc1O)C[C@H]1c3c(cc(O)c(OC)c3-2)CCN1C	none
CC(=O)Nc1ccc(-c2nc3ccc(Cl)cc3[nH]2)cc1	none
CCCC[C@]12Cc3cc(OC)c(OC)cc3[C@H](O1)c1c(cc(-c3ccccc3)oc1=O)O2	none
C=CC1CC(C=C)OP(=O)(OC[C@H](C)[C@@H](O[Si](C)(C)C(C)(C)C)[C@@H](C)C=C)O1 (some centres undefined)	none
CC(C)n1cnc2c(C(=O)N[C@H]3CN4CCC3CC4)cc(Cl)cc21	LASV entry inh 35.5µM!, Marburg entry 7.08µM
COC(=O)C1=C(C(=O)OC)[C@@H]2N(C)c3ccccc3[C@@]23CCC(=O)N(Cc2ccc(OC)cc2)C3=N1	none
CC1CCC2C(C)C(=O)OC3OC4(C)CCC1C32OO4 (centres undefined)	LASV entry inh inconclusive
C[C@@H]1C(c2ccccc2)=CC(=O)c2nc3ccccc3cc2[C@@H]1C(=O)N1CCCC1	none
COc1cc2c3cc1Oc1c(OC)c(OC)cc4c1[C@@H](Cc1ccc(O)c(c1)Oc1ccc(cc1)C[C@@H]3N(C)CC2)N(C)CC4	LASV entry inh 11µM, Marburg entry 2.8µM
Cc1cccc(CNc2nc(-c3ccoc3)nc3ccccc23)c1	none
CCCCCCCCCCCCCC[N+](C)(C)Cc1ccccc1	LASV entry inh 28.2µM, Marburg entry inconclusive
O=C(O)C1=CC(=C(c2ccc(O)c(C(=O)O)c2)c2ccc(O)c(C(=O)O)c2)C=CC1=O	Marburg entry 0.445µM
